PubChem BioAssay AID1159580 (chemical genetic matrix, 2015)
Screen size: about 5,500 compounds; about 2,000 (36%) were called active. Inconclusive results (about 18%) are left out. Cut-off read from the data, not from the text of the source: active = normalized growth mostly below about 0.91 (no sharp cut-off); inconclusive = no clear call, values can overlap the other calls; inactive = mostly above about 0.92. This is one part of the list.

Assay: chemical genetic growth profiling, strain panel (AID 1159580);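 note: tested at 20 µM; growth read once vehicle control cultures reached saturation at 30 °C; 1 = growth at the plate median or of vehicle wells; lower values mean less growth of the strain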
Settings: growth OD

Measured: normalized growth

C=C1c2c(Cl)ccc(O)c2C(O)=C2C(=O)[C@]3(O)C(O)=C(C(N)=O)C(=O)[C@@H](N(C)C)[C@@H]3[C@@H](O)[C@H]12
active: S. cerevisiae deletion strains, locus YLR268W, strain sec22, active compounds read low 0.866 | S. cerevisiae deletion strains, locus YMR058W, strain fet3, active compounds read low 0.841 | S. cerevisiae deletion strains, locus YNL209W, strain ssb2, active compounds read low 0.924
inactive: S. cerevisiae deletion strains, locus YJR075W, strain HOC1, active compounds read low 0.96 | S. cerevisiae deletion strains, locus YKL009W, strain mrt4, active compounds read low 1 | S. cerevisiae deletion strains, locus YKL068W, active compounds read low 0.989 | S. cerevisiae deletion strains, locus YKL085W, strain MDH1 (second series), active compounds read low 0.971 | S. cerevisiae deletion strains, locus YKL085W, strain MDH1, active compounds read low 0.971 | S. cerevisiae deletion strains, locus YKL160W, strain elf1, active compounds read low 0.999 | S. cerevisiae deletion strains, locus YKL190W, strain CNB1, active compounds read low 0.979 | S. cerevisiae deletion strains, locus YKR001C, strain vps1, active compounds read low 0.917 | S. cerevisiae deletion strains, locus YKR026C, strain gcn3, active compounds read low 0.983 | S. cerevisiae deletion strains, locus YKR091W, strain srl3, active compounds read low 0.973 | S. cerevisiae deletion strains, locus YLL001W, strain dnm1, active compounds read low 1.01 | S. cerevisiae deletion strains, locus YLL026W, active compounds read low 0.996 | S. cerevisiae deletion strains, locus YLL041C, strain sdh2, active compounds read low 0.985 | S. cerevisiae deletion strains, locus YLR027C, strain aat2, active compounds read low 1 | S. cerevisiae deletion strains, locus YLR039C, strain RIC1, active compounds read low 0.968 | S. cerevisiae deletion strains, locus YLR058C, strain SHM2, active compounds read low 0.937 | S. cerevisiae deletion strains, locus YLR102C, strain apc9, active compounds read low 0.986 | S. cerevisiae deletion strains, locus YLR113W, strain HOG1, active compounds read low 1.01 | S. cerevisiae deletion strains, locus YLR221C, strain rsa3, active compounds read low 0.935 | S. cerevisiae deletion strains, locus YLR258W, strain gsy2, active compounds read low 0.948 | S. cerevisiae deletion strains, locus YLR262C, strain YPT6 (second series), active compounds read low 0.974 | S. cerevisiae deletion strains, locus YLR262C, strain YPT6, active compounds read low 0.997 | S. cerevisiae deletion strains, locus YLR320W, strain mms22, active compounds read low 0.926 | S. cerevisiae deletion strains, locus YLR330W, strain CHS5, active compounds read low 0.981 | S. cerevisiae deletion strains, locus YLR342W, strain FKS1 (second series), active compounds read low 0.875 | S. cerevisiae deletion strains, locus YLR342W, strain FKS1, active compounds read low 0.965 | S. cerevisiae deletion strains, locus YLR357W, strain rsc2, active compounds read low 0.895 | S. cerevisiae deletion strains, locus YLR370C, strain arc18, active compounds read low 0.988 | S. cerevisiae deletion strains, locus YLR371W, strain rom2, active compounds read low 0.987 | S. cerevisiae deletion strains, locus YLR384C, strain iki3, active compounds read low 0.988 | S. cerevisiae deletion strains, locus YLR418C, strain cdc73, active compounds read low 0.899 | S. cerevisiae deletion strains, locus YML016C, strain PPZ1, active compounds read low 0.968 | S. cerevisiae deletion strains, locus YML032C, strain rad52, active compounds read low 0.937 | S. cerevisiae deletion strains, locus YML120C, strain ndi1, active compounds read low 0.993 | S. cerevisiae deletion strains, locus YML124C, strain tub3, active compounds read low 0.977 | S. cerevisiae deletion strains, locus YMR078C, strain ctf18, active compounds read low 0.983 | S. cerevisiae deletion strains, locus YMR125W, strain sto1, active compounds read low 0.954 | S. cerevisiae deletion strains, locus YMR129W, active compounds read low 0.981 | S. cerevisiae deletion strains, locus YMR205C, strain PFK2, active compounds read low 0.998 | S. cerevisiae deletion strains, locus YMR223W, strain ubp8, active compounds read low 0.969 | S. cerevisiae deletion strains, locus YMR231W, strain pep5, active compounds read low 0.987 | S. cerevisiae deletion strains, locus YMR263W, strain SAP30, active compounds read low 0.957 | S. cerevisiae deletion strains, locus YMR307W, strain GAS1, active compounds read low 0.887 | S. cerevisiae deletion strains, locus YNL067W, strain RPL9B, active compounds read low 0.93 | S. cerevisiae deletion strains, locus YNL071W, strain lat1, active compounds read low 0.96 | S. cerevisiae deletion strains, locus YNL128W, strain TEP1, active compounds read low 0.936 | S. cerevisiae deletion strains, locus YNL153C, strain GIM3, active compounds read low 0.897 | S. cerevisiae deletion strains, locus YNL183C, strain NPR1, active compounds read low 0.947 | S. cerevisiae deletion strains, locus YNL233W, strain BNI4, active compounds read low 0.919 | S. cerevisiae deletion strains, locus YNL248C, strain rpa49, active compounds read low 0.921 | S. cerevisiae deletion strains, locus YNL250W, strain rad50, active compounds read low 0.96 | S. cerevisiae deletion strains, locus YNL271C, strain bni1, active compounds read low 0.961 | S. cerevisiae deletion strains, locus YNL298W, strain CLA4, active compounds read low 1 | S. cerevisiae deletion strains, locus YNL307C, strain MCK1, active compounds read low 0.965 | S. cerevisiae deletion strains, locus YNL322C, strain KRE1 (second series), active compounds read low 0.958 | S. cerevisiae deletion strains, locus YNL322C, strain KRE1, active compounds read low 0.985 | S. cerevisiae deletion strains, locus YNR049C, strain mso1, active compounds read low 0.971 | S. cerevisiae deletion strains, locus YNR052C, strain pop2, active compounds read low 0.99 | S. cerevisiae deletion strains, locus YOL006C, strain TOP1, active compounds read low 0.839 | S. cerevisiae deletion strains, locus YOL012C, strain htz1 0.807 | S. cerevisiae deletion strains, locus YOL147C, strain pex11, active compounds read low 0.975 | S. cerevisiae deletion strains, locus YOR001W, strain rrp6, active compounds read low 0.997 | S. cerevisiae deletion strains, locus YOR061W, strain CKA2, active compounds read low 0.973 | S. cerevisiae deletion strains, locus YOR069W, strain VPS5, active compounds read low 0.974 | S. cerevisiae deletion strains, locus YOR070C, strain gyp1, active compounds read low 0.951 | S. cerevisiae deletion strains, locus YOR080W, strain dia2, active compounds read low 0.988 | S. cerevisiae deletion strains, locus YOR083W, strain WHI5, active compounds read low 0.96 | S. cerevisiae deletion strains, locus YOR106W, strain vam3, active compounds read low 0.974 | S. cerevisiae deletion strains, locus YOR136W, strain idh2, active compounds read low 0.997 | S. cerevisiae deletion strains, locus YOR144C, strain elg1, active compounds read low 0.984 | S. cerevisiae deletion strains, locus YOR184W, strain ser1, active compounds read low 0.978 | S. cerevisiae deletion strains, locus YOR231W, strain MKK1, active compounds read low 0.972 | S. cerevisiae deletion strains, locus YOR265W, strain rbl2, active compounds read low 0.974 | S. cerevisiae deletion strains, locus YOR270C, strain vph1, active compounds read low 0.97 | S. cerevisiae deletion strains, locus YOR290C, strain snf2, active compounds read low 0.916 | S. cerevisiae deletion strains, locus YOR316C, strain cot1, active compounds read low 0.992 | S. cerevisiae deletion strains, locus YPL051W, strain arl3, active compounds read low 0.973 | S. cerevisiae deletion strains, locus YPL055C, strain LGE1, active compounds read low 0.94 | S. cerevisiae deletion strains, locus YPL078C, strain atp4, active compounds read low 1.02 | S. cerevisiae deletion strains, locus YPL106C, strain sse1, active compounds read low 0.898 | S. cerevisiae deletion strains, locus YPL240C, strain hsp82, active compounds read low 1 | S. cerevisiae deletion strains, locus YPL241C, strain CIN2, active compounds read low 0.978 | S. cerevisiae deletion strains, locus YPL256C, strain CLN2, active compounds read low 1.01 | S. cerevisiae deletion strains, locus YPR119W, strain clb2, active compounds read low 0.985 | S. cerevisiae deletion strains, locus YPR141C, strain kar3, active compounds read low 0.979 | S. cerevisiae deletion strains, locus YPR163C, strain tif3, active compounds read low 0.958 | S. cerevisiae deletion strains, locus YPR167C, strain met16, active compounds read low 0.977 | S. cerevisiae deletion strains, strain wtn01, active compounds read low 0.934 | S. cerevisiae strains, strain wild type, active compounds read low 0.95
